High-throughput results deposited in PubChem by National Center for Advancing Translational Sciences (NCATS).
Pf growth 96h: P. falciparum growth inhibition at 96 hour, primary screen for plastid delayed-death inhibitors. P. falciparum luciferase reporter growth, 96 h. Potency, µM (titrated, usually from 28.7 µM), actives largely listed as inhibitors. 320,000 compounds, 6.9% hits
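Erythrocytes infected with luciferase-expressing P. falciparum were dispensed at 2% hematocrit and 0.05% parasitemia (final), then incubated with compounds 96 hours at 37 C in 5% CO2. Luminescence after detection reagent addition reported growth.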
Sm TGR inh: inhibitors of Schistosoma mansoni thioredoxin glutathione reductase | Q962Y6 | purified TGR, DTNB reduction, TNB absorbance 405 nm | Potency, µM (titrated, usually from 114 µM), actives largely listed as inhibitors | 360,000 compounds, 3% hits; note: nearly all actives have a fitted effect of over 60% in size
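Kinetic colorimetric format: TGR-catalysed, NADPH-driven DTNB reduction monitored via TNB absorbance. Enzyme dispensed at 20 nM; compound exposure 15 min at room temperature before reaction start.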
SARS PLpro yeast: blocks SARS-CoV papain-like protease in a yeast assay | S. cerevisiae expressing SARS-CoV PLpro, growth rescue | Potency, µM (highest dose often 32.9 µM), usual class: activators | 330,000 compounds, 0.19% hits; calls by dose curve; note: nearly all actives have a fitted effect of over 55% in size
Pf growth 48h: inhibits P. falciparum growth in the first generation, 48 h; P. falciparum luciferase growth in erythrocytes, 48 h; Potency, µM (titrated, usually from 28.7 µM), usual class: inhibitors; 310,000 compounds, 5.9% hits
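Luminescence readout; reporter = integrated firefly luciferase in P. falciparum. RBC culture at 2% hematocrit, 0.1% parasitemia final, 37 C/5% CO2; decreased signal taken as growth inhibition.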
A number is an active result; [ ] = dose if it differs, or a comment. Sampled rows, rich in hits. Any-hit rate of the full collection: about 12%. Unless noted, calls come from the whole dose curve; as a rule, active = well fitted curve in the direction sought with a large enough effect; inconclusive = small, poorly fitted or top-dose-only effect, or another doubt; inactive = no such curve, though single readings can be large; an effect the other way counts as inactive or inconclusive.

How did CCOC(=O)c1c(S(=O)(=O)N2CCCC(C)C2)c(C)n(C)c1C (stereo not drawn) do in these assays?
Pf growth 96h: inconclusive; Sm TGR inh: inactive; SARS PLpro yeast: inactive; Pf growth 48h: inconclusive

What do the screens show for `Cc1ccc(C(=O)N2CCCC(Nc3ccc(F)c(F)c3)C2)cn1` (stereo not drawn)?
Pf growth 96h: 12µM; Sm TGR inh: inactive; SARS PLpro yeast: inactive; Pf growth 48h: inactive

Results for C#C[C@]1(O)CC[C@@H]2[C@H]3CCC4=CC(=O)CC[C@H]4[C@H]3C(=C)C[C@@]21CC ?
Pf growth 96h: inactive; Pf growth 48h: inactive

What do the screens show for `Cc1nn2c(N3CCN(C4CCCC4)CC3)cc(C(C)(C)C)nc2c1-c1ccccc1`?
Sm TGR inh: inactive; SARS PLpro yeast: inactive; Pf growth 48h: inactive

Results for COc1ccccc1-n1c(SCC(=O)O)nc2c(sc(=S)n2-c2ccc(C)c(C)c2)c1=O ?
Pf growth 96h: inconclusive; Sm TGR inh: inactive; SARS PLpro yeast: inactive; Pf growth 48h: inactive

What do the screens show for `CCCCOc1ccccc1N1CCN(CCCN2C(=O)C3CCCN3C2=O)CC1` (stereo not drawn)?
Pf growth 96h: inconclusive; Sm TGR inh: inactive; SARS PLpro yeast: inactive; Pf growth 48h: inactive

How did CC(OC(=O)C1CC(=O)N(Cc2ccccc2)C1)C(=O)Nc1cccc(C#N)c1 (stereo not drawn) do in these assays?
Pf growth 96h: 6.6µM; Sm TGR inh: inactive; SARS PLpro yeast: inactive; Pf growth 48h: inactive

Results for Nc1cc(Cl)nnc1Cl ?
Pf growth 96h: inactive; Sm TGR inh: inactive; SARS PLpro yeast: inactive; Pf growth 48h: inactive

Results for Cc1cccc(NC(=O)CSc2nc(NS(=O)(=O)c3ccccc3)cc(=O)[nH]2)c1 ?
Pf growth 96h: 10.4µM; Sm TGR inh: inactive; SARS PLpro yeast: inactive; Pf growth 48h: inactive

Results for CCOC(=O)c1c(S(=O)(=O)N2CCCC2)c(C)n(C)c1C ?
Pf growth 96h: 11.7µM; Sm TGR inh: inactive; SARS PLpro yeast: inactive; Pf growth 48h: inactive

Results for Cc1ccccc1NC(=O)Cn1c(=O)oc2ccccc21 ?
Pf growth 96h: 4.15µM; Sm TGR inh: inactive; SARS PLpro yeast: inactive; Pf growth 48h: inactive

What do the screens show for `CCc1cc2c(=O)[nH]c(-c3ccccn3)nc2s1`?
Pf growth 96h: 3.3µM; Sm TGR inh: inactive; SARS PLpro yeast: inconclusive; Pf growth 48h: inconclusive

Results for Cc1ccc(S(=O)(=O)C(CNC(=O)C(=O)NCCc2ccccc2)c2ccco2)cc1 (stereo not drawn) ?
Sm TGR inh: 44.7µM

How did Cc1ccc(SC[C@H](Cc2ccccc2)N2CCN(C)CCC2=O)cc1 do in these assays?
Pf growth 96h: inconclusive; Sm TGR inh: 40µM; SARS PLpro yeast: inactive; Pf growth 48h: 12µM

How did Cc1nn2c(N3CCN(C(=O)c4ccco4)CC3)cc(C(C)(C)C)nc2c1-c1ccccc1 do in these assays?
Pf growth 96h: 4.65µM; Sm TGR inh: inactive; SARS PLpro yeast: inactive; Pf growth 48h: inconclusive

What do the screens show for `Cn1c(SCc2nc3ccccc3c(=O)[nH]2)nc2ccccc21`?
Pf growth 96h: inactive; Sm TGR inh: inactive; SARS PLpro yeast: inactive; Pf growth 48h: inactive

How did COc1ccc(-c2cn3cccnc3n2)cc1NC(=O)Nc1ccc(Cl)cc1 do in these assays?
Sm TGR inh: inactive

How did COc1cc2nc(N(C)CCCNC(=O)[C@@H]3CCCO3)nc(N)c2cc1OC do in these assays?
Pf growth 96h: inactive; Pf growth 48h: inactive

How did CCOC(=O)/C=c1\s/c(=C\c2c(OCC)ccc3ccccc23)c(=O)n1CC(=O)NCC1CCCO1 (stereo not drawn) do in these assays?
Sm TGR inh: inactive; SARS PLpro yeast: inactive; Pf growth 48h: 11.7µM

Results for COc1ccc(Cl)cc1NC(=O)CSc1nc(NS(=O)(=O)c2ccccc2)cc(=O)[nH]1 ?
Pf growth 96h: 8.28µM; Sm TGR inh: inactive; SARS PLpro yeast: inactive; Pf growth 48h: inactive

What do the screens show for `Cc1cc(C(=O)N[C@H](c2ccccc2)[C@@]2(C)C[C@@H]2[C@@H](C)C(=O)Nc2ccc3ccccc3c2)n(C)n1`?
Pf growth 96h: 3.7µM; Sm TGR inh: inactive; SARS PLpro yeast: inactive; Pf growth 48h: 2.6µM

Results for Cc1ccc(CCNC(=O)c2cc3sccc3n2Cc2ccc(C)cc2)cc1 ?
Sm TGR inh: inactive

Results for O=c1[nH]c(CSc2cccc[n+]2[O-])nc2ccccc12 ?
Pf growth 96h: inconclusive; Sm TGR inh: inactive; SARS PLpro yeast: inactive; Pf growth 48h: 13.1µM
